# According to the supplement of paper PMC11732987, “Enantioselective OTUD7B fragment discovery through chemoproteomics screening and high-throughput optimisation” (Communications Chemistry, 2025):
# A number with no mark means an inactive call.
# Experiments:
# Experiment in all cases: log2 ratio of Biotin-Ahx-Ub-VS probe labelling (fragment/DMSO); higher = less target engagement (more negative = stronger competition), active = hit call of the paper (q ≤ 0.05, log2 ratio ≤ -1)
# Settings in all cases: compound concentration: 200 uM; treatment time: 3 h
# [1] = target: T1, OTUD6B (UniProt Q8N6M0)
# T1 sequence (whole entry): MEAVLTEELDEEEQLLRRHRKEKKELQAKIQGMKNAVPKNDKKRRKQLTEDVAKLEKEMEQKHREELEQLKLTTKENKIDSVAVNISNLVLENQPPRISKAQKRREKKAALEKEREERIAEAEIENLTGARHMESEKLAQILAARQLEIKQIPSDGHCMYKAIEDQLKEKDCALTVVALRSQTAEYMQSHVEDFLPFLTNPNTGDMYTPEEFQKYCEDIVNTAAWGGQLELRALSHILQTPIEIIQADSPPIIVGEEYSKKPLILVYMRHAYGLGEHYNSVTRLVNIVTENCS
# In short: (§1)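 HEK293T lysate (495 µg per sample, in Tris/CHAPS/IGEPAL buffer with protease inhibitors) was exposed in triplicate for 3 h to fragment at 200 µM or to vehicle, then to Biotin-Ahx-Ub-VS at 0.5 µM final for 1 h. Labelled DUBs were enriched on NeutrAvidin, digested with LysC and trypsin, and analysed by diaPASEF LC-MS/MS. Spectronaut label-free quantities were normalised to the global median, and values are average log2 ratios of fragment over vehicle from an unpaired t-test. Only proteins with ≥2 unique peptides were used.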
# [2] = target: T2, OTUD7B (UniProt Q6GQQ9)
# T2 sequence (whole entry): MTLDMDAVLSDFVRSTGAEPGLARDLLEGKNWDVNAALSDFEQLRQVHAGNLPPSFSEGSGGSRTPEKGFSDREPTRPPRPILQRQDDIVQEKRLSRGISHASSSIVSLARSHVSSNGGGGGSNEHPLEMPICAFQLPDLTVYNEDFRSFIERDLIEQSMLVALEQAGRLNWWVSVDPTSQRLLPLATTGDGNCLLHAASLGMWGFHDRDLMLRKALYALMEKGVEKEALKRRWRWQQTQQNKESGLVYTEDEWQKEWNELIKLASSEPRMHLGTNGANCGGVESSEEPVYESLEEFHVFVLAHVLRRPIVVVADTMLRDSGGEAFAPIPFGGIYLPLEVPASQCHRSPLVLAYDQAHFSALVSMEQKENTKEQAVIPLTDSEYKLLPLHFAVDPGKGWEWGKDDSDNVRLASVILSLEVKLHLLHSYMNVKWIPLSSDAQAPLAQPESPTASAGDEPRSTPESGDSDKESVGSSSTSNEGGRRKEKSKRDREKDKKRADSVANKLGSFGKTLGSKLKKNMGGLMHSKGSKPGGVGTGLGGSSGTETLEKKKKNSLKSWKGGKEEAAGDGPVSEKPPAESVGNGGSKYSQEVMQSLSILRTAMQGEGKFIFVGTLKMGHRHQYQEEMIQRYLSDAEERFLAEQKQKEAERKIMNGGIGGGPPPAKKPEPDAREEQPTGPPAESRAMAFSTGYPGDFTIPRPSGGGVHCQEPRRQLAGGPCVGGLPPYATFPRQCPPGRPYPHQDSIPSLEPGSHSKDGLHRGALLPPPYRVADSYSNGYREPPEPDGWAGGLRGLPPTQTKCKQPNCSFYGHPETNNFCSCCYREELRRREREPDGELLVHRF
# In short: as §1
# [3] = target: PRPF8 (UniProt Q6P2Q9)
# In short: as §1
# [4] = target: T3, PSMD7 (UniProt P51665)
# T3 sequence (whole entry): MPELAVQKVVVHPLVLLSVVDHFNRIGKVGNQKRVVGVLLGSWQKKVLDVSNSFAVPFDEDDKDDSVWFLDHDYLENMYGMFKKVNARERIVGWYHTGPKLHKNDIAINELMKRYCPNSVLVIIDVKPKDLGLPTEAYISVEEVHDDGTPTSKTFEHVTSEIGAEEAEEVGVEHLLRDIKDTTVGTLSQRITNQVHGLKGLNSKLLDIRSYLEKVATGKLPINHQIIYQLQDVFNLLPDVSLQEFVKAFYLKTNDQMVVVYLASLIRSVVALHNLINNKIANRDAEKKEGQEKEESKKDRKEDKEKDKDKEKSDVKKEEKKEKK
# In short: as §1
# [5] = target: UCHL1 (UniProt P09936)
# UCHL1, sequence (P09936 whole entry, looked up): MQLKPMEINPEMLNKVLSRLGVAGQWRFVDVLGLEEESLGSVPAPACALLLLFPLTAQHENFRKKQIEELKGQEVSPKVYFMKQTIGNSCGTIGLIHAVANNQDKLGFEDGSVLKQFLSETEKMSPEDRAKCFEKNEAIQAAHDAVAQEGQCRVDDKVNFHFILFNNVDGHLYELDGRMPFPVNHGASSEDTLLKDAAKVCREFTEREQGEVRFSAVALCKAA
# In short: as §1
# [6] = target: T4, UCHL3 (UniProt P15374)
# T4 sequence (whole entry): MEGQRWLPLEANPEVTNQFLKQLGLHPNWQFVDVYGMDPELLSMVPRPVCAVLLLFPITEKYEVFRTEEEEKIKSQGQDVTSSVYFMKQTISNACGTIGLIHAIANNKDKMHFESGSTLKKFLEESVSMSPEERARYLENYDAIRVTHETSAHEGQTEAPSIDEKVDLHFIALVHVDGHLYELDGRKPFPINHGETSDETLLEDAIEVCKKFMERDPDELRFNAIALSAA
# In short: as §1
# [7] = target: T5, UCHL5 (UniProt Q9Y5K5)
# T5 sequence (whole entry): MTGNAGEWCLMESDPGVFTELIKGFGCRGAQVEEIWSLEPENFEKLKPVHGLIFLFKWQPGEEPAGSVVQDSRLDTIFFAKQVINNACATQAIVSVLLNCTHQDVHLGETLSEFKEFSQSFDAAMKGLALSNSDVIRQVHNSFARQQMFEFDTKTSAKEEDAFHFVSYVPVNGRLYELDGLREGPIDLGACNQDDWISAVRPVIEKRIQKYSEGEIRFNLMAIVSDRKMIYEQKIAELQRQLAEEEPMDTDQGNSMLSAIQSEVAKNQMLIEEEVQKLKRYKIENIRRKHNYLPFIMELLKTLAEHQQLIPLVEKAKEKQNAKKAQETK
# In short: as §1
# [8] = target: USP10 (UniProt Q14694)
# USP10, sequence (Q14694 whole entry): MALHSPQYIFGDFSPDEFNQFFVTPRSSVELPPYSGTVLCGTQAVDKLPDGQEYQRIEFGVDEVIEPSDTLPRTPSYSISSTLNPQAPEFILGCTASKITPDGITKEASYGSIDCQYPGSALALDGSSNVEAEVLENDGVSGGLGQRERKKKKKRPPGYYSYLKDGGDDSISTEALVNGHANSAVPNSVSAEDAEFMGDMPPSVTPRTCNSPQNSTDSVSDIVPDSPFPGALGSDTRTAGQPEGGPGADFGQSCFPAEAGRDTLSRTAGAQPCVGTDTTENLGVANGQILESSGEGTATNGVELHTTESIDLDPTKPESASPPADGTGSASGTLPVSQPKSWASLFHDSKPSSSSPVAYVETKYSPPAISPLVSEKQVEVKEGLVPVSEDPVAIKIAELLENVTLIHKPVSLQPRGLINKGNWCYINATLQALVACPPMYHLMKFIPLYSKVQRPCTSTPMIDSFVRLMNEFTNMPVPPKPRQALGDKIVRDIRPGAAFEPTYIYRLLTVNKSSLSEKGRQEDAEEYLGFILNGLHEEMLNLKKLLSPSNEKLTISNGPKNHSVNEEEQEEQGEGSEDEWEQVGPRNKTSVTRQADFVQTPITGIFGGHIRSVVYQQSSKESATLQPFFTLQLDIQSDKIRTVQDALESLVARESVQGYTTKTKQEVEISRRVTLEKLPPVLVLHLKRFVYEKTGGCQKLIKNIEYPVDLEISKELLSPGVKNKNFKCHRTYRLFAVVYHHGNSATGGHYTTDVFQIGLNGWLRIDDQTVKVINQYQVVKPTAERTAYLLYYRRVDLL
# In short: as §1
# [9] = target: T6, USP15 (UniProt Q9Y4E8)
# T6 sequence (whole entry): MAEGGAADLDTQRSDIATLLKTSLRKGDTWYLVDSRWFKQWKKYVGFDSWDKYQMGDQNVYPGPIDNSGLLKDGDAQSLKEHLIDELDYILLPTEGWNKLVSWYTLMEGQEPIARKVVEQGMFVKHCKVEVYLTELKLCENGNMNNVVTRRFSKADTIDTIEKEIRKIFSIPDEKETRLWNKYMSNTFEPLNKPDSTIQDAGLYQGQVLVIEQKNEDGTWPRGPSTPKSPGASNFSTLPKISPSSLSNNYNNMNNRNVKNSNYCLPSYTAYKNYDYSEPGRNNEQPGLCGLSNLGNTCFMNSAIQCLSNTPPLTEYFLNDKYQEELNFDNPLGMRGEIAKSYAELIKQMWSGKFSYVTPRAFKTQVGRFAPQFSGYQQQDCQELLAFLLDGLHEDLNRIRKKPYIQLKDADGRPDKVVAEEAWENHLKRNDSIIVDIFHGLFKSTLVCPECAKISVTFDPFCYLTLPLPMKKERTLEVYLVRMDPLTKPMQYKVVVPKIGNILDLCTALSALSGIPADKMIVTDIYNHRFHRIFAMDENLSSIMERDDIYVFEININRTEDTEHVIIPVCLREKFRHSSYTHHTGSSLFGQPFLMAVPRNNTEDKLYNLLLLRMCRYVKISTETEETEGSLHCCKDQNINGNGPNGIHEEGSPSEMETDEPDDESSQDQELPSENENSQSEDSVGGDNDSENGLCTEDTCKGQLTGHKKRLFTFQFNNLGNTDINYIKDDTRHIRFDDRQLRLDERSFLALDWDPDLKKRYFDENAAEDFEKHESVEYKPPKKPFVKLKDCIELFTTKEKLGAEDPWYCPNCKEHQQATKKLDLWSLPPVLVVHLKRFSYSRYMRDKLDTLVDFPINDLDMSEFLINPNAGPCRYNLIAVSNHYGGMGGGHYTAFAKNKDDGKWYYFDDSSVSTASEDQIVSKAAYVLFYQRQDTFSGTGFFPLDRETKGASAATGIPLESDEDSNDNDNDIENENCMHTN
# In short: as §1
# [10] = target: USP16 (UniProt Q9Y5T5)
# USP16, sequence (Q9Y5T5 whole entry, looked up): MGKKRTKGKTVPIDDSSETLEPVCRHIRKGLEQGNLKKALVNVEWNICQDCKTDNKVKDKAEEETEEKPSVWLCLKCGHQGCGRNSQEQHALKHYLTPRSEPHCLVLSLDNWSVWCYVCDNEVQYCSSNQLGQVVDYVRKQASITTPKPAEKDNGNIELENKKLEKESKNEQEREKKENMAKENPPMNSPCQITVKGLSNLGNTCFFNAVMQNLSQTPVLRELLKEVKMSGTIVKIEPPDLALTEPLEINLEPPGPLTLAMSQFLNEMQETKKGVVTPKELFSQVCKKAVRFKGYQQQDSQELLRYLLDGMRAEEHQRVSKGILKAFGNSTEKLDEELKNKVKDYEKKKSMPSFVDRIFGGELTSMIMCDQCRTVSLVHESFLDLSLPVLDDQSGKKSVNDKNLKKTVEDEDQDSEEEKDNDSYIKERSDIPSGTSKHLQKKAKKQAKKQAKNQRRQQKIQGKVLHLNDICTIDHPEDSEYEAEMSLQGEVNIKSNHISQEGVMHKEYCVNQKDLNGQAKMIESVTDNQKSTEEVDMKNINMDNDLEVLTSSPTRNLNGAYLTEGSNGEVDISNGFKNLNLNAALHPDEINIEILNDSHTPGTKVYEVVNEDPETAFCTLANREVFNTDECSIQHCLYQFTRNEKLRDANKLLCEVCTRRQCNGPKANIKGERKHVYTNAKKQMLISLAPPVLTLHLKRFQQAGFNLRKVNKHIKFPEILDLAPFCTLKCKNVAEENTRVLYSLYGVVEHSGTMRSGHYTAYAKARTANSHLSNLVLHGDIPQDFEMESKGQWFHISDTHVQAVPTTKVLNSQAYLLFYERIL
# In short: as §1
compound,measurement,setting,value
CC(C)n1nccc1NC(=O)CCl,log2 ratio of Biotin-Ahx-Ub-VS probe labelling,[1],-0.189
same,log2 ratio of Biotin-Ahx-Ub-VS probe labelling,[2],-2.07 (active)
same,log2 ratio of Biotin-Ahx-Ub-VS probe labelling,[3],-0.0737
same,log2 ratio of Biotin-Ahx-Ub-VS probe labelling,[4],-0.278
same,log2 ratio of Biotin-Ahx-Ub-VS probe labelling,[5],-1.45 (active)
same,log2 ratio of Biotin-Ahx-Ub-VS probe labelling,[6],0.181
same,log2 ratio of Biotin-Ahx-Ub-VS probe labelling,[7],-0.327
same,log2 ratio of Biotin-Ahx-Ub-VS probe labelling,[8],0.0851
same,log2 ratio of Biotin-Ahx-Ub-VS probe labelling,[9],-0.314
same,log2 ratio of Biotin-Ahx-Ub-VS probe labelling,[10],-0.153
